Our source for the inhibition values is PubChem BioAssay AID1861 (The Scripps Research Institute Molecular Screening Center, 2009).

Each structure is given as a SMILES string. Hit rate of the full screen: of about 290,000 compounds, about 3,100 (1.1%) were called active. This is one part of a sample in which actives are shown more often than they occur. Values without a mark were called inactive. Cut-off read from the data, not from the text of the source: active = inhibition above about 16% (passing the limit was not always enough); inactive = the rest.

Neuropeptides B/W receptor type 1 (Homo sapiens), sequence (P48145 whole entry, looked up): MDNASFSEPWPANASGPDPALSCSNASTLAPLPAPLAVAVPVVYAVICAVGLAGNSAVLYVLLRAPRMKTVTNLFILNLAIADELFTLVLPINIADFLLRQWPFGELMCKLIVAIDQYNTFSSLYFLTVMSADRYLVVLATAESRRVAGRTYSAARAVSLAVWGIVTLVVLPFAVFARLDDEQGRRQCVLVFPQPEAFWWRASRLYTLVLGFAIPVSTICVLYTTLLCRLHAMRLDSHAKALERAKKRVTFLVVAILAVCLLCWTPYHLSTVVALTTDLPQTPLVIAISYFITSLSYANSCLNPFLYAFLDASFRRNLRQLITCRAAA

This assay concerns the target Neuropeptides B/W receptor type 1 (Homo sapiens) (UniProt P48145). Briefly: blockers of human neuropeptide B/W receptor 1 – cell-based, fluorescence, single concentration, primary screen (AID 1861).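 Note: cells stimulated with the agonist NPW; 0% = agonist with vehicle and 100% = vehicle without agonist.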 Conditions: GPR7-expressing cells, fluorescence antagonist assay; at 4.4 µM; active compounds read high.
Consider `CCC1=Nc2cc(C(=O)NCCCN3CCOCC3)ccc2Sc2ccc(Br)cc21`, for which the inhibition is 0.03%.

For the compound `Cc1cc(C)cc(N(CC(=O)NC2CCCC2)C(=O)CCC(=O)Nc2nccs2)c1`, the inhibition is 4.8%.

Turning to `COc1cc(OC)cc(C(=O)Nc2ccc(S(=O)(=O)Nc3cc(C)on3)cc2)c1`, the inhibition is -3.8%.

Turning to `Cc1ccccc1CN1C[C@@H]2C[C@@H](c3cn(C)nc3-c3ccccc3)N3CCC[C@@]23C1=O`, the inhibition was 25.5% (active).

With `Cc1ccc(C(=O)NCCN2CCOCC2)cc1C`, the inhibition is 3.82%.

As to `CN(C(=O)CCN1C(=O)/C(=C/c2ccccc2F)SC1=S)C1CCS(=O)(=O)C1` (centres undefined), the inhibition is -4.44%.

In the case of `Brc1ccccc1CN1CCC(Cc2ccccc2)CC1`, the inhibition is -13.6%.

On to `CCOc1ccc(OCc2ccc(C(=O)Nc3cccc(C)n3)o2)cc1`, for which the inhibition is -9.15%.

For the compound `COc1ccccc1N1CCN(c2ncnc3sc(C)c(-c4ccccc4)c23)CC1`, the inhibition is 27% (active).

Turning to `Cc1cccc(-c2nnc(SCC(=O)O)n2Cc2ccccc2)c1`, the inhibition is -5.33%.

In the case of `CCN1CCN(c2c(Cl)cccc2NC(=O)c2ccc(Br)o2)CC1`, the inhibition was 23.7% (active).

Regarding `O=C(Nc1cccc(Br)c1)c1ccc2snnc2c1`, the inhibition was 6.67%.

Turning to `CC(C)NC(=S)N1CCN(C(c2ccccc2)c2ccccc2)CC1`, the inhibition is -13.9%.

On to `O=[N+]([O-])/C=C/c1ccc2c(ccn2Cc2ccccc2)c1`, for which the inhibition is 50.9% (active).

In the case of `C=CCSc1nnc(NC(=O)c2ccc(NC(C)=O)cc2)s1`, the inhibition was -10.1%.

Turning to `CCOC(=O)N1CCC(N2Cc3cccc(C(=O)Nc4c(C)cccc4CC)c3C2=O)CC1`, the inhibition was 8.95%.

Regarding `CCn1c(C)cc(=O)cc1-c1ccc(Cl)cc1`, the inhibition is 12.6%.

For `O=C(Cc1cccs1)NCc1cccc(C(F)(F)F)c1`, the inhibition is 5.08%.

As to `COc1ccc(NC(=O)/C(Cl)=C(/Cl)S(=O)Cc2ccc(C)cc2)cn1` (centres undefined), the inhibition is 57.6% (active).

On to `COc1ccc(C(=O)NC2CC2)cc1OC1CCN(Cc2cnn(C)c2)CC1`, for which the inhibition was 0.96%.

As to `O=C1CSC(c2ccccc2)N1c1nc(-c2ccc(Cl)cc2Cl)cs1` (centres undefined), the inhibition was -0.11%.

Regarding `Cc1ccc(C(=O)NCC(=O)OCC(=O)NC2CCCCCCC2)cc1`, the inhibition was -6.33%.

As for `COc1ccc(N(CC(=O)NCc2ccc(F)cc2)C(=O)CCC(=O)Nc2nccs2)cc1`, the inhibition is 1.89%.

Take `COc1ccc(C(=O)N2CCCC(C(=O)c3ccccc3OC)C2)cc1OC` (centres undefined): the inhibition was -2.49%.

Consider `N#Cc1c(Cl)nc(-c2cccnc2)nc1-c1ccccc1`, for which the inhibition was 4.22%.

As to `CCc1ccccc1NC(=O)c1ccc2snnc2c1`, the inhibition was 4.67%.

On to `CC(=O)OC(C(=O)NC1CCCCC1)c1ccccc1` (centres undefined), for which the inhibition is -8.98%.

For `COc1ccc2c(c1)c(C(=O)N/N=C/c1cccs1)c(C)n2C`, the inhibition is -1.8%.

With `CS(=O)(=O)Nc1cccc(C2=NN(S(=O)(=O)c3ccccc3)C(c3cccs3)C2)c1` (centres undefined), the inhibition was 30% (active).

On to `CCOc1ccc(Cn2nnc(C(=O)Nc3ccc(OC)cc3OC)c2N)cc1`, for which the inhibition is 17.7%.

For the compound `CCOC(=O)N1CCN(S(=O)(=O)c2ccc(OC)cc2)CC1`, the inhibition is -0.89%.

In the case of `Cc1ccc(S(=O)(=O)N2CCC(C)CC2)cc1C(=O)NCc1ccccn1`, the inhibition is -11.1%.

On to `CCCNC(=O)C(=O)Nc1cc2c3c(c1)CCC(=O)N3CCC2`, for which the inhibition is -11.2%.

As for `COc1ccc(NC(=O)CCCC2CCCCC2)c(OC)c1`, the inhibition is 14.9%.

Turning to `COc1ccc(S(=O)(=O)NCCc2c[nH]c3ccccc23)cc1OC`, the inhibition is -6.73%.

On to `Cc1ccc2c(=O)oc(N(C)C)nc2c1`, for which the inhibition was 9.69%.

As for `COc1ccc(NS(=O)(=O)c2ccc(NC(=O)c3ccc(N(C)S(C)(=O)=O)cc3)cc2)cc1`, the inhibition is 22.9% (active).

Turning to `Cc1cccc(N(C(=O)c2sc(C)nc2C)C(C(=O)NCC2CCCO2)c2ccccc2)c1` (centres undefined), the inhibition is -10.3%.

As to `O=C(CSc1ccc(-c2ccc(Br)cc2)nn1)NCC1CCCO1` (centres undefined), the inhibition was -0.63%.

`COc1ccc2c(CC(=O)OCC(=O)NC(N)=O)coc2c1`: the inhibition is -8.77%.

As for `COc1ccc(NC(=O)c2cnc(NS(=O)(=O)c3ccccc3)nc2)cc1`, the inhibition is -10.5%.

On to `COc1ccc(C2(C)NC(=O)N(CC(=O)c3ccc4c(c3)OCO4)C2=O)cc1` (centres undefined), for which the inhibition was 0.08%.

Turning to `O=S1(=O)CCO[C@H]2Cc3ccccc3[C@H]2N1Cc1ccccc1`, the inhibition was -8.66%.

Turning to `CCOCCCNCc1cc(Br)ccc1OCC`, the inhibition was 10.1%.

As for `Cc1cccc(N2CCN(C(=O)COCc3cc(-c4ccc5c(c4)OCO5)on3)CC2)c1C`, the inhibition was 14%.

Turning to `O=C(CN1C(=O)/C(=C\c2ccc(C(F)(F)F)cc2)Sc2ccccc21)NCc1ccco1`, the inhibition was 5.13%.

Consider `COc1ccccc1N1CCN(c2ccc([N+](=O)[O-])nc2)CC1`, for which the inhibition was -2.36%.

Consider `COCCNC(=O)c1ccc2c(c1)ncn2-c1ccc(C)c(Cl)c1`, for which the inhibition was 0.48%.

Turning to `COc1ccc(C(C(O)C(=O)c2c[nH]c3ccccc23)N2CCN(c3ccccc3)CC2)cc1` (centres undefined), the inhibition is 25.7% (active).

Turning to `CC(Cc1cccs1)N(Cc1ccc(Cl)cc1)C(=O)c1ccncc1` (centres undefined), the inhibition is 14.5%.

On to `CC(=O)N1c2ccc(S(=O)(=O)N3CCCC(C(=O)Nc4cccc(Cl)c4)C3)cc2CC1C` (centres undefined), for which the inhibition was 2.68%.

Regarding `CC(C)(C)NCc1cc(Br)ccc1OC1CCCC1`, the inhibition is 22.3% (active).

Turning to `Nc1cccc2c1C(=O)N(Cc1nnc(-c3ccccc3Br)o1)C2=O`, the inhibition is -16%.

`Cc1nn(-c2ccccc2)c2c1c(C)c(CCC(=O)NCC1CCCO1)c(=O)n2C` (centres undefined): the inhibition was -15.7%.

Take `O=C(COc1ccc(S(=O)(=O)NCc2ccccc2)cc1)N1CCOCC1`: the inhibition is 4.86%.

In the case of `Cc1ccc(S(=O)(=O)CC(=O)Nc2c(C)n(C)n(-c3ccccc3)c2=O)cc1`, the inhibition was 1.37%.

On to `CCOc1ccc(N=C2SC(C(=O)O)CC(=O)N2C)cc1` (centres undefined), for which the inhibition is -6.69%.

For `O=C(CSc1nnnn1C1CCCC1)N1CCCCC1`, the inhibition is 0.56%.

Turning to `CS(=O)(=O)N(Cc1ccc(Cl)cc1)c1ccc(C(=O)NCCSCc2ccco2)cc1`, the inhibition was 30.2% (active).

For the compound `O=C(Cc1nn[nH]n1)NCCC1=CCCCC1`, the inhibition was -14.2%.

Take `CC1CCCN(CCCNC(=O)CN2C(=O)COc3ccc(S(=O)(=O)N4CCOCC4)cc32)C1` (centres undefined): the inhibition is -10.9%.

Regarding `CCN(CCn1cccn1)Cc1nc(-c2ccc(C(=O)OC)cc2)no1`, the inhibition was 9.06%.

For the compound `CC(C)CC(CCc1ccccc1)OS(N)(=O)=O` (centres undefined), the inhibition is -8.91%.

Regarding `Cc1nn(CC(=O)NCC2CCCO2)c(=O)c2cc3ccccc3n12` (centres undefined), the inhibition is 2.04%.

With `O=C(OCN1C(=O)c2ccccc2C1=O)/C(=C\c1ccco1)NC(=O)c1ccccc1`, the inhibition is 19% (active).

`CCC1=Nc2cc(C(=O)NCCN3CCCC3)ccc2Sc2ccc(C)cc21`: the inhibition was -5.13%.

`COc1ccc2oc(=N)c(C(=O)Nc3ccc(Br)cc3)cc2c1`: the inhibition is -2.95%.

Regarding `CN1CCN(c2ccc(S(=O)(=O)N3CCCCC3)cc2NC(=O)Cc2ccccc2F)CC1`, the inhibition was 1.52%.

In the case of `N=c1c2c(-c3ccccc3)c(-c3ccccc3)n(Cc3ccccc3)c2ncn1CCCO`, the inhibition is 27.3% (active).

`O=S(=O)(c1ccc(OCC(O)CN2CCN(c3ccccc3Cl)CC2)cc1)N1CCOCC1` (centres undefined): the inhibition is 26% (active).

As for `COc1ccc(CNC(=O)COc2cccnc2[N+](=O)[O-])cc1`, the inhibition is 5.06%.

`COc1cccc(CNC(=O)COc2cc(O)c3c(c2)OC(C)(C)CC3=O)c1`: the inhibition was 1.6%.

For the compound `CC(C)(C)CC(C)(C)NCC(O)COCCOc1ccc(Br)cc1` (centres undefined), the inhibition was 36.9% (active).

Regarding `Cc1ccc(OCC(=O)NC(C)c2ccccc2)cc1C` (centres undefined), the inhibition is 5.96%.

Turning to `Cc1ccnc(N2C(=O)c3ccccc3C2Nc2ccc3c(c2)OCCO3)c1` (centres undefined), the inhibition is -8.69%.

For `Cc1nonc1NC(=O)c1oc2ccccc2c1C`, the inhibition was -9.19%.

Regarding `CCOCCCNC(=O)c1ccc(CS(=O)(=O)c2cccc(C(F)(F)F)c2)o1`, the inhibition was 6.51%.

As to `CC1C=CCC2C(=O)N(c3cccc(C(=O)N4CCCCCC4)c3)C(=O)C12` (centres undefined), the inhibition was 3.08%.

Take `COc1ccc(S(=O)(=O)n2cnc3ccccc32)c(C)c1`: the inhibition is -5.76%.

In the case of `CCOC(=O)C1=C(C)NC(C)=C(C(=O)OCC)C1c1ccccn1`, the inhibition is 18.9% (active).

Turning to `Cc1cc2nc(SCCN3CCOCC3)[nH]c2cc1C`, the inhibition was 3.59%.

Regarding `CN1CCNC(=O)C1CC(=O)NCCC1=CCCCC1` (centres undefined), the inhibition was 18.4% (active).

For the compound `COc1ccc(NC(=O)C2CCC(CNS(=O)(=O)c3csc(C(N)=O)c3)CC2)cc1OC` (centres undefined), the inhibition was 24.1% (active).

Regarding `Cc1ccc2nc3n(c(=O)c2c1)CCC3`, the inhibition was -5.32%.

Regarding `CCOC(=O)CNC(=O)/C=C/c1c(Cl)cccc1Cl`, the inhibition was 10.2%.

In the case of `c1ccc2c(c1)CCc1snnc1-2`, the inhibition is -15.5%.

Consider `NS(=O)(=O)c1cccc(NC(=O)CSc2nc3ccccc3n2-c2ccccc2)c1`, for which the inhibition was 0.27%.

`O=C(O)c1ccc(NC(=O)c2ccc(COc3ccc(Cl)cc3)o2)cc1`: the inhibition is 15.6%.

For `S=C(NCCc1ccccc1)Nc1ccccc1`, the inhibition was 21.5% (active).

As to `Cn1cc(CNC(=O)c2ccc(OC3CCN(Cc4ccccn4)CC3)cc2)cn1`, the inhibition is -5.98%.

Regarding `O=C(NCCCN1CCOCC1)c1ccc2c(c1)N(Cc1cccc(F)c1)C(=O)c1ccccc1S2`, the inhibition is 24.4% (active).

With `CSc1ccccc1NC(=O)CN(C)CC(=O)Nc1cccc(Br)c1`, the inhibition is 3.51%.

For `N=C1C(c2nc3ccccc3s2)=C(O)CN1NC(=O)c1ccc([N+](=O)[O-])cc1`, the inhibition is 2.09%.

Consider `O=C(CC1SC(=Nc2ccccc2)N(Cc2ccccn2)C1=O)Nc1cccc(Cl)c1` (centres undefined), for which the inhibition was -4.47%.
